# Assay outcomes as filed in PubChem BioAssay.
# In the library only some 0.78% were active in any assay of this set; here they are far more common.
# BLM helicase inh – inhibitors of human Bloom syndrome helicase BLM; P54132; recombinant BLM DNA unwinding, fluorescence dequenching; AID 2528; 350,000 compounds, 0.2% hits; Potency, µM (series often up to 56.1 µM), for the others: at the top dose activity change, negative = inhibition, most hits filed as inhibitors;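 note: plate controls were vehicle for no effect and no enzyme for full effect; nearly all actives have a fitted effect of over 35% in size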
# L3MBTL1 block – blocks human L3MBTL1 | Q9Y468 | AlphaScreen L3MBTL1–H3K9me1 peptide binding | Potency, µM (series often up to 57.1 µM), for inactives: at the highest dose activity, negative = inhibition, actives largely listed as inhibitors | 230,000 compounds, 0.66% hits | AID 485360; note: nearly all actives have a fitted effect of over 60% in size
#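 First, the protein-peptide complex forms for 30 min at room temperature (L3MBTL1 50 nM, biotinylated H3K9me1 peptide 75 nM). Next, compounds are pin-transferred and incubated 30 min. Finally, AlphaScreen beads are added and read after 30 min.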
# RECQ1 inh – RECQ1 (human) helicase inhibition; P46063; AID 2549; RECQ1 DNA unwinding, red fluorescence kinetic read; 240,000 compounds, 0.54% hits; Potency, µM (top dose mostly 57.3 µM), for the others: top-dose activity, negative = inhibition, most hits filed as inhibitors;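 note: plate controls were vehicle for no effect and no enzyme for full effect; nearly all actives have a fitted effect of over 30% in size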
#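 RECQ1T1 50 nM; forked duplex (20 bp + 30-nt ss tails) 200 nM, ATP 2 mM final; pH 8.0, 2 mM MgCl2, 2.5 ug/ml poly(dI-dC); 15 min compound preincubation; discontinuous kinetic read over 2 h at RT.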
# APE1 inh-1 – APE1 (human) endonuclease inhibition; P27695; recombinant APE1, TAMRA/BHQ-2 abasic DNA cleavage fluorescence; Potency, µM (doses to about 65.8 µM), inactives show at the top dose activity change, negative = inhibition, usual class: inhibitors; 350,000 compounds, 0.35% hits;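 note: plate controls were vehicle for no effect and reference inhibitor for full effect; nearly all actives have a fitted effect of over 55% in size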
# Target sequence (P27695 whole entry, looked up): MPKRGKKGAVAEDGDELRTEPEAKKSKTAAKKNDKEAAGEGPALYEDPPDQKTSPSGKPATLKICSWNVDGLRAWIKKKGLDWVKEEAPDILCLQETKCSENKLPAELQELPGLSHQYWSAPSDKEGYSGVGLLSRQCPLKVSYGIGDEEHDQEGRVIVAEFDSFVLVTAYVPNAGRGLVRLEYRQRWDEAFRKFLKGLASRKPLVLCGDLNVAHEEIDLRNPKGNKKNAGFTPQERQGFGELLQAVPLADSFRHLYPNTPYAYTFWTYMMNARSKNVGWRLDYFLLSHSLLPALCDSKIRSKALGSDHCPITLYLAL
#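 APE1 at 0.75 nM preincubated 15 min at room temperature with compound. Reaction then started with 50 nM double-stranded THF-abasic substrate labelled with TAMRA/BHQ-2, and 525/598 nm fluorescence read kinetically. Activity taken as third-minus-first read difference, normalized to DMSO and NSC13755 controls.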
# EndoIV counter – blocks E. coli endonuclease IV DNA cleavage | shares compounds with APE1 inh-1 | E. coli Endo IV, fluorogenic AP-site DNA cleavage | Potency, µM (doses to about 27.1 µM), inactives show top-dose activity change, negative = inhibition, most hits filed as inhibitors | 560 compounds, 4% hits | AID 2565;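 note: plate controls were uninhibited enzyme wells for no effect and no enzyme buffer wells for full effect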
# APE1 inh-2 – confirmation of inhibitors of human APE1 endonuclease | shares compounds with APE1 inh-1 | purified APE1, fluorogenic abasic-site DNA cleavage | Potency, µM (doses to about 57.1 µM), for inactives: top-dose activity change, negative = inhibition, most hits filed as inhibitors | 750 compounds, 44% hits | AID 2572; note: nearly all actives have a fitted effect of over 30% in size
# * marks the source's active call; other numbers are inactive results; i = inactive; ? = inconclusive; nt = no result shown; ! = not confirmed by another sample; [ ] = dose if it differs, or a comment. Calls come from the whole dose curve; as a rule, active = well fitted curve in the direction sought with a large enough effect; inconclusive = small, poorly fitted or top-dose-only effect, or another doubt; inactive = no such curve, though single readings can be large; an effect the other way counts as inactive or inconclusive. Unless noted, % is set by controls: 0 for no effect and ±100 for the full control effect; potency is the fitted concentration of half-maximal effect.
SMILES,BLM helicase inh,L3MBTL1 block,RECQ1 inh,APE1 inh-1,others
CO/N=C(\C(=O)N[C@@H]1C(=O)N2C(C(=O)O)=C(CSc3nc(=O)c(O)nn3C)CSC12)c1csc(N)n1 (some centres undefined),nt,nt,?,10µM*,EndoIV counter=-15.0%[57.1 µM];APE1 inh-2=2.24µM*
CCOC(=O)CCN(SN(C)C(=O)Oc1cccc2c1OC(C)(C)C2)C(C)C,-4.5%,nt,-5.7%,1.3%,
Cc1cc(/C=C2\C(=O)NC(=O)N(c3ccc(Br)cc3)C2=O)c(C)n1-c1cc(C(=O)O)cc(C(=O)O)c1,5.8%,nt,nt,-32.4%,
Cc1cc(C)cc(-n2c(C)cc(/C=C3\C(=O)NC(=O)N(C)C3=O)c2C)c1,-10.5%,-6.2%,-8.4%,3.8%,
CCCCCc1cc(O)c2c(c1)OC(C)(C)C1CC=C(C)CC21 (centres undefined),-11.5%,nt,nt,nt,
CC(=O)O[C@H]1C[C@H](O[C@H]2[C@@H](O)C[C@H](O[C@H]3[C@@H](O)C[C@H](O[C@H]4CC[C@@]5(C)[C@H](CC[C@@H]6[C@@H]5C[C@@H](O)[C@]5(C)[C@@H](C7=CC(=O)OC7)CC[C@]65O)C4)O[C@@H]3C)O[C@@H]2C)O[C@H](C)[C@H]1O[C@@H]1O[C@H](CO)[C@@H](O)[C@H](O)[C@H]1O,nt,nt,nt,3.3%,
ClCBr,nt,nt,-2.6%,12.1%,
C=CCN1C(=O)NC(=O)/C(=C/c2cc3c4c(c2)CCCN4CCC3)C1=O,?,28.2µM*,31.6µM*,?,
CC(=O)c1ccc2c(c1)C1C(Cl)C(Sc3ccccc3[N+](=O)[O-])CC1C(C(=O)O)N2 (centres undefined),?,3.98µM*,?,?,
C=CCCC#N,nt,nt,-4.8%,-2.0%,
CCOc1cccc(N2C(=O)/C(=C/c3ccco3)C(=O)NC2=S)c1,28.2µM*,-91.7%,nt,10.6µM*,
CCCCCCC(=O)OC1CC(C)(C)NC(C)(C)C1,-0.9%,nt,-11.6%,-1.7%,
CCOc1ccc2nc(N=Nc3c(O)[nH]c(=O)[nH]c3=O)sc2c1,0.9%,-13.1%,12.7%,0.6%,
CNC(=O)Oc1ccc2c(c1)C1(C)CCN(C)C1N2C (centres undefined),1.6%,nt,-0.9%,14.1%,
Clc1ccc(Cl)c(Cl)c1,nt,nt,-6.7%,-1.3%,
C/C1=C\[C@@H](C)C/C=C/[C@H]2[C@@H]3O[C@]3(C)[C@@H](C)[C@H]3[C@H](Cc4c[nH]c5ccccc45)NC(=O)[C@]32C(=O)/C=C/C(=O)[C@@H]1O,-15.1%,?,i,15.8µM*,
O=C1NC(=S)N(c2ccccc2)C(=O)/C1=C/c1ccco1,22.4µM*,-0.4%[2.29 µM],nt,16.8µM*,
Cc1ccnc(-n2c(C)cc(C=C3C(=O)N(C)C(=S)N(C)C3=O)c2C)c1,-11.9%,-6.2%,39.8µM*,8.5%,
Cn1cccc1/C=C1\C(=O)NC(=O)N(CCC2=CCCCC2)C1=O,-2.0%,-2.5%,39.8µM*,-6.5%,
C/C=C(/C)C(=O)O[C@H]1C(C)=C2C([C@@H]1OC(=O)CCCCCCC)[C@@](C)(OC(C)=O)C[C@@H](OC(=O)CCC)[C@@]1(O)[C@H]2OC(=O)[C@@]1(C)O (some centres undefined),nt,nt,-15.2%,-3.9%,EndoIV counter=10µM*;APE1 inh-2=?
O=C1OC2(c3cc(Br)c(O)cc3Oc3c2cc(Br)c(O)[c]3[Hg])c2ccccc21 (centres undefined),nt,nt,nt,12.6µM*,
C[C@@H]1O[C@@H](O[C@H]2CC[C@@H](O[C@H]3[C@H](O)C[C@H](c4ccc5c(c4O)C(=O)C4=C(C5=O)[C@@]5(O)C(=O)C[C@](C)(O[C@H]6CC[C@H](O[C@H]7C=CC(=O)[C@H](C)O7)[C@H](C)O6)C[C@@]5(O)C=C4)O[C@@H]3C)O[C@H]2C)C=CC1=O,-17.9%,nt,-11.8%,-7.1%,
Cc1cc(C=C2C(=O)N(C)C(=S)N(C)C2=O)c(C)n1-c1ccncc1,-8.6%,-22.0%,25.1µM*,-4.3%,
O=Cc1ccc(Cl)cc1Cl,nt,nt,-10.8%,-1.8%,
Oc1cccc(Cl)c1Cl,nt,nt,-7.0%,-5.9%,
SMILES,BLM helicase inh,L3MBTL1 block,RECQ1 inh,APE1 inh-1,others
Oc1ccccc1O,nt,17.8µM*,15.8µM*!,28.2µM*!,EndoIV counter=13.1%[57.1 µM];APE1 inh-2=-14.5%
Cc1ccc(N2C(=O)NC(=O)/C(=C\c3ccc([N+](=O)[O-])o3)C2=O)cc1,-5.0%,3.55µM*,?,?,
COc1ccc(N2C(=O)/C(=C/c3ccc(N(C)C)o3)C(=O)NC2=S)cc1,-1.9%,nt,nt,1.2%,
Cc1cccc(C)c1O,nt,nt,-3.1%,30.7%,
CC(C)CCCC(C)C1CCC2C3CC(=O)[C@H]4CC(O)CC[C@]4(C)C3CC[C@@]12C (some centres undefined),-11.1%,nt,-9.8%,12.5%,
c1cc[n+]2c(c1)-c1cccc[n+]1CC2,5.3%,nt,1.6%,20.1%,
O=c1c(O)c(-c2ccc(O)c(O)c2)oc2c(O)c(O)cc(O)c12,-11.2%,nt,i,?,EndoIV counter=-11.1%[57.1 µM];APE1 inh-2=0.501µM*
Cc1cccc2c3c(ccc12)C1=C(C(=O)C3=O)[C@@H](C)CO1,-9.5%,nt,13.6%,-3.2%,
COc1ccc(-n2c(O)c(/C=C/C=Nc3ccccc3)c(=O)[nH]c2=O)cc1,28.2µM*,-6.4%,?,10.6%,
O=C(O)c1cccc2c1NC(C(=O)O)C1CC(Sc3ccccc3[N+](=O)[O-])C(Cl)C21 (centres undefined),?,2.24µM*,2.9%,2.9%,
CCOc1ccc2nc(N=Nc3c(O)[nH]c(=S)[nH]c3=O)sc2c1,-9.0%,7.94µM*,-11.4%,?,
COc1cccc(N2C(=O)/C(=C/c3ccc(C)o3)C(=O)NC2=S)c1,-13.1%,nt,nt,33.9%,
Cc1ccc(/C=C2\C(=O)NC(=S)N(c3ccc(F)cc3)C2=O)o1,-3.7%,15.8µM*,nt,45.3%,
O=c1[nH]c(=O)n(-c2ccccc2)c(O)c1/C=C/C=Nc1ccccc1,-12.0%,9.2%,-17.7%,-3.1%,
NNC(N)=S,nt,nt,-5.2%,-1.5%,
Cc1ccc(N2C(=O)/C(=C/c3ccc(CN(CCC#N)S(C)(=O)=O)o3)C(=O)NC2=S)cc1,-6.5%,31.6µM*,?,?,
C=CCN1C(=O)NC(=O)/C(=C/c2cnc(SC)nc2)C1=O,0.2%,1.8%,i,-2.9%,
